The compounds below were run against Hexose transporter 1 (Plasmodium falciparum) (UniProt O97467) (assay: ST_JUDE_LEISH: Cytotoxicity at 2uM final concentration against transgenic Leishmania Mexicana promastigotes LmPfHT that are glucose transport deficient and complemented with the Plasmodium falciparum hexose transporter. Activity is measured by DNA content using SYBR green in vitro).
Assay type: functional

| Compound | inhibition [%] |
| --- | --- |
| CN(C)C(CNC(=O)c1cc(-c2ccncc2)c(-c2ccc(NC(=O)Nc3cccc(Cl)c3)cc2)o1)c1ccccc1 (stereo not given) | 2.82 |
| CS(=O)(=O)CCNCc1ccc(-c2ccc3c(Nc4ccc(Cl)cc4F)ccnc3c2)o1 | 3.39 |
| NC(=O)N1CCN(Cc2ccc(Br)cc2)CC1 | 1.05 |
| CC(=O)c1sc(Cc2nc3ccccc3s2)nc1C | 1.15 |
| CN1CCC(NCc2ccc(-c3ccc(S(=O)(=O)NCc4ccccc4)cc3)cc2)CC1 | -1.45 |
| O=c1[nH]ccc2nc(N[C@@H]3CCNC3)nc(Nc3ccc4c(c3)S(=O)(=O)CC4)c12 | 1.38 |
| CN(C)c1ccc(-c2csc(C(=O)NCC3CCN(Cc4ccc(C(C)(C)C)cc4)C3)c2)cc1 (stereo not given) | -1.85 |
| NC(=O)c1cccc(-n2ccc3cc(CNC4Cc5ccccc5C4)ccc32)c1 | 26.2 |
| COc1cccc(-c2cc(-c3ccc(NC(=O)c4ccccc4)cc3)c3c(N)ncnc3n2)c1 | 0.31 |
| NC1CCN(c2cnn(Cc3cccc(NC(=O)Nc4ccc(-c5ccccc5)cc4)c3)c(=O)c2Cl)CC1 | 1.72 |
| CCCCCCC(C)c1cc(OCCN(CC)CC)c2c(c1)OC(C)(C)C=C2c1ccncc1 (stereo not given) | 0.33 |
| O=C(NC1CCN(Cc2ccc(O)cc2)CC1)c1ccc(Cl)c(Cl)c1 | 4.25 |
| NC(=O)c1ccccc1Nc1nc(Nc2cccc(N3CCN(CCO)CC3)c2)ncc1Cl | 67.3 |
| Cc1nc(-c2ccc(-c3ccc(NC(=O)c4coc5ccc(N6CC(C)NC(C)C6)cc45)cc3)c(C)c2)no1 (stereo not given) | 5.16 |
| Fc1cccc(COc2ccc(Nc3ncnc4sc(C#Cc5ncc[nH]5)cc34)cc2Cl)c1 | -0.11 |
| Cc1cccc2nc(-c3ccc(-c4cccc(CNC(C)C)c4)s3)[nH]c12 | 1.37 |
| CSc1sc(NC(=O)Nc2cccc(C(F)(F)F)c2)cc1C#N | 1.51 |
| CC(C)(C)c1ccc(NC(=O)c2ccc(CN3CCCN(Cc4cccc(Cl)c4)CC3)cc2)cc1 | 2.95 |
| COc1cccc2c(NN=Cc3ccc(Cl)cc3)ccnc12 | 2.54 |
| CC(=O)Nc1ccc(C(=O)NC2CCN(c3ccnc4cc(Cl)ccc34)C2)cc1 (stereo not given) | 0.28 |

| Compound | inhibition [%] |
| --- | --- |
| CNC(=O)c1cnc(Nc2ccc(OCC(O)CN(C)C)cc2)nc1Nc1cccc(OC)c1 (stereo not given) | -2.08 |
| CCOc1cc2ncnc(Nc3ccc(OCc4ccccc4OC)c(OC)c3)c2cc1OCC | 2.81 |
| CCN(CCCN1CCCCC1)c1cc(C)nc(Nc2ccc(C)cc2)n1 | 1.61 |
| CC1CN(c2ccc(NC(=O)c3ccsc3)cc2C(=O)N2CCN(Cc3ccc(C(C)(C)C)cc3)CC2)CC(C)O1 (stereo not given) | 1.1 |
| CCCc1ccc(S(=O)(=O)NC2CCN(c3ccnc(Nc4ccc(F)cc4)n3)C2)cc1 (stereo not given) | 0.26 |
| CC(C)(C)c1ccc(NC(=O)c2cccc(CN3CCCN(Cc4cccc(O)c4)CC3)c2)cc1 | 6.24 |
| O=C(NC1CCN(c2ccnc3cc(Cl)ccc23)C1)c1ccccc1F (stereo not given) | 2.22 |
| Cc1cc(-c2cnc(N)c(-c3ccc(N4CCN(C)CC4)nc3)c2)cc(C)c1O | 0.69 |
| C[C@@H](Oc1cc(-n2cnc3ccc(NC(=O)NC(C)(C)C)cc32)sc1C(N)=O)c1ccccc1Cl | 3.45 |
| CC(C)N1CCC(NC(=O)N2CCCN(c3ncnc4cc(-c5ccccc5)sc34)CC2)CC1 | 2.28 |
| CC(C)CN1CCCN(Cc2cccc(NC(=O)c3ccc(-c4ccccc4)cc3)c2)CC1 | 0.24 |
| Cc1noc(C)c1-c1cccc(CNCc2cccc(-c3csc(-c4nc5ccccc5[nH]4)c3)c2)c1 | 3.22 |
| Oc1ccc(OCc2ccccn2)cc1 | 6.09 |
| COc1ccc(O)c(C(=O)NCCc2ccc(OC)c(-c3ccc(C(C)(C)C)cc3)c2)c1 | 5.01 |
| O=C(NC(Nc1ccc([N+](=O)[O-])cc1)C(Cl)(Cl)Cl)c1ccc(Cl)cc1 (stereo not given) | -3.03 |
| O=C(Nc1ccc(Cn2ncc(N3CCCNCC3)c(Cl)c2=O)cc1)Nc1cc(F)cc(C(F)(F)F)c1 | 3.7 |
| CC(C)C[C@H]1C(=O)N[C@H](C2Cc3ccccc3C2)C(=O)N1[C@@H](C(=O)Nc1ccccc1OCc1ccccc1)c1ccc(F)cc1F | -0.17 |
| O=C(Nc1ccc(Cl)cn1)c1sc2ccccc2c1O | 3.43 |
| COc1ccc(CCC(C)(C)NCC(O)c2cccc(C(F)(F)F)c2)cc1 (stereo not given) | 3.58 |
| CCCCCCN1CCC(NCc2ccc(C(F)(F)F)cc2)CC1 | 1.54 |
